The text below walks through data of PubChem BioAssay (Tox21).

Several values for one entry are separate records, joined by “and”; a condition that tells them apart may be missing. Identical values can stand only once. A structure can be active in one record and inactive in another. Activity calls are given as the source filed them. Unless noted, calls come from the whole dose curve; as a rule, active = well fitted curve in the direction sought with a large enough effect in the repeat runs; inconclusive = weak or mixed curves; inactive = no such curve, though single readings can be large; an effect the other way counts as inactive or inconclusive.

Assay [1] is described as follows: qHTS assay to identify small molecule antagonists of the glucocorticoid receptor (GR) signaling pathway - cell viability counter screen (AID 720693; note: nearly all actives have a fitted effect of over 55% in size). (Quantitative high-throughput screening tests each substance at several concentrations.)
Assay [2] can be described thus: qHTS assay for identifying genotoxic compounds that show differential cytotoxicity against isogenic chicken DT40 cell lines with known DNA damage response pathways - wild type cell line (AID 743012). Note: nearly all actives have a fitted effect of over 60% in size. Note: potency is the fitted concentration of half-maximal effect. Summed up:
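CellTiter-Glo luminescence readout of viability in wild type DT40 cells after 40 h compound exposure at 37 C/5% CO2; 300 cells/well; reagent incubated 30 min at room temperature before reading.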

Assay [3] in a line: qHTS assay for identifying genotoxic compounds that show differential cytotoxicity against isogenic chicken DT40 cell lines with known DNA damage response pathways - Rev3 mutant cell line (AID 743014). Note: nearly all actives have a fitted effect of over 55% in size. Note: potency is the fitted concentration of half-maximal effect.
Assay [4] is described as follows: qHTS assay for identifying genotoxic compounds that show differential cytotoxicity against isogenic chicken DT40 cell lines with known DNA damage response pathways - Rad54/Ku70 mutant cell line (AID 743015). Note: nearly all actives have a fitted effect of over 60% in size. Note: potency is the fitted concentration of half-maximal effect.
Assay [5] in a line: qHTS assay to identify small molecule antagonists of the thyroid receptor (TR) signaling pathway - cell viability counter screen (AID 743064). Note: nearly all actives have a fitted effect of over 50% in size. Note: potency is the fitted concentration of half-maximal effect. The method, boiled down:
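Plate GH3.TRE-Luc cells; incubate 4 h at 37 °C; add compound, then T3 to 1 nM final; incubate 23.5 h; add CellTiter-Fluor; incubate 30 min at 37 °C, 5% CO2; read fluorescence.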

A short description of assay [6]: qHTS assay to identify small molecule antagonists of the thyroid receptor (TR) signaling pathway (AID 743065). Note: nearly all actives have a fitted effect of over 55% in size. Note: potency is the fitted concentration of half-maximal effect. Summed up: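 GH3.TRE-Luc rat pituitary cells (two TREs driving luciferase) were dosed with compound, then stimulated with 1 nM T3 (final) for 23.5 h at 37 C. ONE-Glo luminescence was the read-out, with CellTiter-Fluor fluorescence as the cytotoxicity counter-screen.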

In assay [7] the test system is thyroid hormone receptor (rat, GH3 cells). The assay is described as follows: qHTS assay to identify small molecule agonists of the thyroid receptor (TR) signaling pathway (AID 743066; calls by dose curve).
Assay [8] in a line: qHTS assay to identify small molecule antagonists of the estrogen receptor alpha (ER-alpha) signaling pathway - cell viability counter screen (AID 743074; calls by dose curve;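 note: HEK293 cells carrying ER-alpha-UAS-bla reporter stimulated with 17beta-estradiol; nearly all actives have a fitted effect of over 45% in size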).
Assay [9] concerns the target Estrogen receptor (Homo sapiens) (UniProt P03372). The assay is described as follows: qHTS assay to identify small molecule agonists of the estrogen receptor alpha (ER-alpha) signaling pathway (AID 743075; calls by dose curve;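 note: HEK293 GripTite cells with ER-alpha and UAS-driven beta-lactamase reporter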; note: potency is the fitted concentration of half-maximal effect).
For assay [10] the target is unchanged. The assay is described as follows: qHTS assay to identify small molecule agonists of the estrogen receptor alpha (ER-alpha) signaling pathway using the BG1 cell line (AID 743079). Note: nearly all actives have a fitted effect of over 20% in size. Note: potency is the fitted concentration of half-maximal effect.
Assay [11] is described as follows: qHTS assay to identify small molecule antagonists of the estrogen receptor alpha (ER-alpha) signaling pathway using the BG1 cell line - cell viability counter screen (AID 743081).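 Note: compound given together with 17beta-estradiol as the ER stimulus; nearly all actives have a fitted effect of over 45% in size.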 Note: potency is the fitted concentration of half-maximal effect.
For another assay, the target named is Aromatase (Homo sapiens) (UniProt P11511). The assay is described as follows: qHTS assay to identify aromatase inhibitors (AID 743083). Note: nearly all actives have a fitted effect of over 55% in size. Note: potency is the fitted concentration of half-maximal effect.
Sequence of Aromatase (Homo sapiens) (P11511 whole entry, looked up): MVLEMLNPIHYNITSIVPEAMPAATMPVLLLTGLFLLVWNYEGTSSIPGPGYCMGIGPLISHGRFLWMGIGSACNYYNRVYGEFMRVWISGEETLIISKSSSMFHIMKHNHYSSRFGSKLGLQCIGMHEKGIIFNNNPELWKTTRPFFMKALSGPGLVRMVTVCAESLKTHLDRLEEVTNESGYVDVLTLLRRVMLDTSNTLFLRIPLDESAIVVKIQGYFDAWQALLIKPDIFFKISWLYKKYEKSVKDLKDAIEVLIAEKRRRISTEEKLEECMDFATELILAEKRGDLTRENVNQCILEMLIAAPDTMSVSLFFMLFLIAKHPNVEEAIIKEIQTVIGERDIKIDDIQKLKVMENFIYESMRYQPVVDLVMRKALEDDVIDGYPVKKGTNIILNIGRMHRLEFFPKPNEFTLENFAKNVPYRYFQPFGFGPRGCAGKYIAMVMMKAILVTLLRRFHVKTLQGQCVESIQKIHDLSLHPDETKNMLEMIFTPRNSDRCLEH
Assay [12] in a line: qHTS assay to identify small molecule antagonists of the androgen receptor (AR) signaling pathway using the MDA cell line - cell viability counter screen (AID 743041; note: nearly all actives have a fitted effect of over 45% in size). The method, boiled down:
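Cytotoxicity counter screen: MDA-kb2 AR-luc cells, compound + R1881, 16 h, 37C, 0% CO2; CellTiter-Fluor added at 15.5 h, fluorescence read after 30 min.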

Assay [13] in a line: qHTS assay to identify small molecule antagonists of the estrogen receptor alpha (ER-alpha) signaling pathway using the BG1 cell line (AID 743080; calls by dose curve;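 note: BG1 cells stimulated with 17beta-estradiol alongside compound; nearly all actives have a fitted effect of over 25% in size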; note: potency is the fitted concentration of half-maximal effect). Summed up:
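Seeding, 24 h rest, compound transfer from DMSO, 17beta-estradiol addition, 21.5 h incubation, CellTiter-Fluor (30 min, 37 C), then ONE-Glo (30 min, room temperature): this sequence was run on BG1-Luc-4E2 reporter cells.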

Assay [14] can be described thus: qHTS assay to identify small molecule antagonists of the androgen receptor (AR) signaling pathway - cell viability counter screen (AID 743033; note: nearly all actives have a fitted effect of over 45% in size).
In assay [15] the target is Estrogen receptor (Homo sapiens) (UniProt P03372). The assay is described as follows: qHTS assay to identify small molecule antagonists of the estrogen receptor alpha (ER-alpha) signaling pathway (AID 743069; active = well fitted curve in the direction sought with a large enough effect in the signal ratio in the repeat runs, not every such curve was filed as active; inconclusive = weak or mixed curves, or effect the other way; inactive = no such curve, though single readings can be large or run the other way; the % refers to the signal ratio). Summed up:
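Beta-lactamase FRET fluorescence is read after 2 hr at room temperature with LiveBLAzer B/G substrate. Before that, ER-alpha-bla HEK293 cells sit 4 hr after plating, then receive compound plus 17beta-estradiol and incubate 18 hr at 37C.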

For assay [16], the target named is Androgen receptor (Homo sapiens) (UniProt P10275). The assay is described as follows: qHTS assay to identify small molecule agonists of the androgen receptor (AR) signaling pathway using the MDA cell line (AID 743040; note: nearly all actives have a fitted effect of over 20% in size). Conditions: MDA-kb2 AR-luc cells, MMTV luciferase, 16 h; activity change: at 70.3 µM (top of the series), stronger effect = higher value. The method, boiled down:
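Luciferase read-out, ONE-Glo, 30 min RT. Cells: MDA-kb2 AR-luc, MMTV promoter with AR and GR response elements. Compound exposure 16 h, 37C, 0% CO2, after 5 h pre-incubation. qHTS agonist mode.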

For assay [17] the target is unchanged. Put plainly: qHTS assay to identify small molecule antagonists of the androgen receptor (AR) signaling pathway using the MDA cell line (AID 743042; note: nearly all actives have a fitted effect of over 55% in size; note: potency is the fitted concentration of half-maximal effect). Summed up: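 MDA-kb2 breast carcinoma cells carrying MMTV-luciferase (AR/GR responsive) were co-treated with compounds and the agonist R1881 for 16 h at 37C. Inhibition read as ONE-Glo luminescence; CellTiter-Fluor fluorescence measured in parallel for cytotoxicity.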

Assay [18] shares this target. Put plainly: qHTS assay to identify small molecule agonists of the androgen receptor (AR) signaling pathway (AID 743036; active = well fitted activation curve with a large enough effect in the signal ratio in the repeat runs, with a control signal flat, not every such curve was filed as active; inconclusive = weak or mixed curves, or effect the other way; inactive = no such curve, though single readings can be large or run the other way; the % refers to the signal ratio). The method, boiled down: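 Reporter line: GeneBLAzer AR-UAS-bla-GripTite (HEK293). Steps: plate cells, 4 h rest, add compounds, 16 h at 37C, add LiveBLAzer B/G substrate, 2 h at RT, read fluorescence.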

Sequence of Estrogen receptor (Homo sapiens) (P03372 whole entry, looked up): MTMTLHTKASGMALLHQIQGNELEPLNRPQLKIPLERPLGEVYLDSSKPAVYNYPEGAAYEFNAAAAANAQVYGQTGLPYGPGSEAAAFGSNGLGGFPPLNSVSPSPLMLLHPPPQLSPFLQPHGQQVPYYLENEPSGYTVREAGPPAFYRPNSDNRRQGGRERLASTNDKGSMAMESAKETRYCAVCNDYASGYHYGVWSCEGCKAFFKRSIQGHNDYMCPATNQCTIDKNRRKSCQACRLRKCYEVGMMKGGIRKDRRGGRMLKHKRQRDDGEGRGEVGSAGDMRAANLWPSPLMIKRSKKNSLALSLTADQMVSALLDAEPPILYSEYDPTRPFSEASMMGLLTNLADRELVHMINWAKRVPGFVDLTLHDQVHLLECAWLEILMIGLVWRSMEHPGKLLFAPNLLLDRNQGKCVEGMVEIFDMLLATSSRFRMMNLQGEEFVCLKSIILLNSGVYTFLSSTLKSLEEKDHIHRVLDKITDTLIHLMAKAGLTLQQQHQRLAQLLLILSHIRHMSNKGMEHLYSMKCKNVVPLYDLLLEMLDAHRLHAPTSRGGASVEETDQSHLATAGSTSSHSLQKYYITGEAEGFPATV
Sequence of Androgen receptor (Homo sapiens) (P10275 whole entry, looked up): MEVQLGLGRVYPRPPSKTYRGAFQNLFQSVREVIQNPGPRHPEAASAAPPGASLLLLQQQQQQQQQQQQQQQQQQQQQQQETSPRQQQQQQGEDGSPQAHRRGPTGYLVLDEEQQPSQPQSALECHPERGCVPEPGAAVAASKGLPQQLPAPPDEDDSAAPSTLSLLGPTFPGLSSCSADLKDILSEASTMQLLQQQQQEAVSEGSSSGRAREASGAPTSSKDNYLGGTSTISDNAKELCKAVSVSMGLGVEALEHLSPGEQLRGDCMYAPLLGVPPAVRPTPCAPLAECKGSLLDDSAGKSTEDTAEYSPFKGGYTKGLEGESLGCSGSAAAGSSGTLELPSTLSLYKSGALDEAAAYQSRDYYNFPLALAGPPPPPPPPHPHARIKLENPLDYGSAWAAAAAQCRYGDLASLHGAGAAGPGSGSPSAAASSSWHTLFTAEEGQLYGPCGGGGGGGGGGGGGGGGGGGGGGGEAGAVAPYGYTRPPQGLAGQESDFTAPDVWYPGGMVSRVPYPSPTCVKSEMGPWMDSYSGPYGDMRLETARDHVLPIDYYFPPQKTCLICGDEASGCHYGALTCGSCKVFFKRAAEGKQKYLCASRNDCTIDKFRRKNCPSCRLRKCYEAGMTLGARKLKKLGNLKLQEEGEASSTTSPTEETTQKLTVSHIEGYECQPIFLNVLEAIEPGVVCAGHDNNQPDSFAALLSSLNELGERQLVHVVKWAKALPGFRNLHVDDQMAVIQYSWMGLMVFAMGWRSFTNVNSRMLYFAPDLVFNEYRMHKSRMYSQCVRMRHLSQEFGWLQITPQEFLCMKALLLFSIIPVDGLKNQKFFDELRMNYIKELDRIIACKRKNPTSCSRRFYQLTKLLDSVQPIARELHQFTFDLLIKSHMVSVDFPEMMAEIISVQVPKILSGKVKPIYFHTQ

Take `Cc1ccc2c(c1N)C(=O)c1ccccc1C2=O`: the Potency result in [1], in [2], in [3], in [6], in assay [7] and in assay [8] was “inactive” in each case. In the assay with Aromatase (Homo sapiens), the Potency entry was “inactive”. The Potency in [4] was 24.1 µM (active) and 30.6 µM (active); in [5], 67.8 µM (active); in assay [9], 389 nM [inconclusive] (active); in assay [10], 3.03 µM (active) and 4.33 µM (active); in [11] it was 30.3 µM (active) and 27.3 µM (active).
For the compound `CCOP(=S)(OCC)O/N=C(\C#N)c1ccccc1`, the Potency result in [1], in assay [2], in [3], in assay [4], in assay [12] and in [5] was “inactive” in each case. For the same compound, the Potency entry (in assay [6]; in assay [7]; in assay [8]; in assay [11]; with Aromatase (Homo sapiens)) was “inactive” in each case.
For `CCOC(=O)C(C)OC(=O)c1cc(Oc2ccc(C(F)(F)F)cc2Cl)ccc1[N+](=O)[O-]` (stereo not given), the Potency result in assay [1], in assay [5], in assay [7], in assay [8], in [9] and in assay [11] was “inactive” throughout. The Potency entry with Aromatase (Homo sapiens) is “inactive”. Moreover, the Potency in assay [2] is 24.3 µM (active); in assay [3], 27.3 µM (active); in assay [4], 21.7 µM (active); in [13], 48.3 µM (active).
Turning to `Cc1ccc(OP(=O)(Oc2ccc(C)cc2)Oc2ccc(C)cc2)cc1`, the Potency result in [1], in assay [14], in assay [5], in [6], in [7] and in assay [8] was “inactive” each time. In addition, the Potency entry (in assay [11]; in the assay with Aromatase (Homo sapiens)) was “inactive” in each case. Further, the Potency in assay [3] was 38.6 µM (active); in assay [4], 43.2 µM (active) and 48.6 µM (active).
Consider `CCCCOCCOP(=O)(OCCOCCCC)OCCOCCCC`, for which the Potency result in [1], in [14], in [12], in assay [7], in assay [15] and in assay [9] was “inactive” in each case. Also, the Potency result (in assay [10]; in assay [13]; in [11]; in the assay with Aromatase (Homo sapiens)) was “inactive” each time. For the same compound, the Potency in [3] is 54.5 µM (active); in [4], 48.6 µM (active); in assay [5], 54.5 µM (active) and inactive; in [6] it was 24.4 µM (active) and 19.3 µM (active).
Consider `Oc1ccc(-c2ccccc2)cc1`, for which the Potency result in [1], in assay [2], in assay [4], in [12], in assay [7] and in assay [8] was “inactive” each time. The Potency entry (in [11]; with Aromatase (Homo sapiens)) was “inactive” throughout. Moreover, in [3], the Potency is 60.3 µM (active).
Regarding `CC(C)C(=O)OCC(C)(C)C(OC(=O)C(C)C)C(C)C` (stereo not given), the Potency entry in [1], in [12], in assay [5], in [7], in assay [8] and in assay [13] was “inactive” in each case. For the same compound, the Potency entry (in assay [11]; with Aromatase (Homo sapiens)) was “inactive” each time. In addition, the Potency in assay [9] was 6920 nM [inconclusive] (active); in [10] it was 12.2 µM (active).
For the compound `COC(=O)c1sccc1S(=O)(=O)NC(=O)Nc1nc(C)nc(OC)n1`, the Potency entry in [1], in assay [2], in assay [3], in [4], in assay [5] and in assay [6] was “inactive” throughout. The Potency result in [7], in [8], in assay [9], in assay [10], in assay [13] and in assay [11] was “inactive” in each case. Moreover, the Potency result with Aromatase (Homo sapiens) was “inactive”.
Consider `CCCCC(CC)COC(=O)Cl` (stereo not given), for which the Potency result in assay [1], in [2], in assay [3], in assay [4], in assay [5] and in [6] was “inactive” throughout. Also, the Potency result in assay [7], in assay [8], in assay [9], in assay [10], in assay [13] and in assay [11] was “inactive” each time. Besides, the Potency entry with Aromatase (Homo sapiens) is “inactive”.
On to `CCCCCc1cc(O)cc(O)c1`, for which the Potency result in [1], in [2], in assay [3], in assay [14], in [12] and in [5] was “inactive” in each case. Besides, the Potency result (in assay [7]; in assay [8]; in assay [11]; with Aromatase (Homo sapiens)) was “inactive” each time.
With `O=P(O)(O)CCCl`, the Potency result in assay [2], in assay [3], in [4], in assay [14], in assay [12] and in assay [5] was “inactive” each time. The Potency entry in [6], in [7], in assay [8], in assay [9], in assay [10] and in assay [13] was “inactive” throughout. The Potency result (in assay [11]; with Aromatase (Homo sapiens)) was “inactive” in each case.
For the compound `COP(=S)(OC)Oc1ccc([N+](=O)[O-])cc1`, the Potency entry in assay [1], in assay [14], in assay [12], in [5], in assay [6] and in assay [7] was “inactive” throughout. Besides, the Potency result (in assay [8]; in [9]; in assay [13]; in assay [11]; with Aromatase (Homo sapiens)) was “inactive” throughout. The Potency in assay [10] is 48.6 µM (active) and inactive.
Consider `Cc1cc(Cl)ccc1OCCCC(=O)O`, for which the Potency result in assay [1], in assay [2], in assay [3], in [4], in assay [16] and in [17] was “inactive” throughout. Besides, the Potency entry (in [5]; in [6]; in [7]; in [11]; with Aromatase (Homo sapiens)) was “inactive” each time.
In the case of `c1ccc(-c2cccc(-c3ccccc3)c2)cc1`, the Potency result in assay [1], in assay [14], in [5], in assay [6], in [7] and in [15] was “inactive” in each case. Also, the Potency entry (in assay [8]; in assay [9]; in assay [11]; with Aromatase (Homo sapiens)) was “inactive” each time. Also, the Potency in assay [10] is 21.9 µM (active) and 10.9 µM (active).
As for `C[C@]12CCC(=O)C(O)=C1CC[C@@H]1[C@@H]2CC[C@]2(C)C(=O)CC[C@@H]12`, the Potency entry in [1], in [14], in assay [12], in assay [5], in [6] and in assay [7] was “inactive” each time. Besides, the Potency entry in assay [8], in assay [13] and in assay [11] was “inactive” throughout. In addition, the Potency was 29.8 µM (active) and 26.6 µM (active) in [2]; 29.8 µM (active) and 26.6 µM (active) in assay [4]; 23.9 µM [activator] (active) and 21.3 µM [activator] (active) and 34.7 µM [activator] (active) in assay [9]; 11.9 µM (active) and 5.96 µM (active) and 5.45 µM (active) in assay [10]; 75 nM (active) and 53.1 nM (active) and 27.3 nM (active) with Aromatase (Homo sapiens).
For the compound `Nc1c(Cl)cc([N+](=O)[O-])cc1Cl`, the Potency result in assay [1], in [18], in assay [16], in [5], in [6] and in assay [7] was “inactive” in each case. Besides, the Potency entry (in assay [8]; in assay [9]; in assay [10]; in [13]; in [11]; in the assay with Aromatase (Homo sapiens)) was “inactive” each time. In addition, the Potency result was “inactive and 61.1 µM (active)” in assay [3]; “inactive and 61.1 µM (active)” in assay [4]; “inactive and 61.1 µM (active)” in assay [17].
